Measurements published in patent publication US20050118148, “Compositions and methods related to mammalian Maf-A” (published 2005).

biological target: RIPE3b1 activator (MafA, endogenous) (Mus musculus, UniProt Q8CF90 SEQ:1-359); assay: competition; B4/5 roughly 20-fold more effective competitor than B4; details: protein: extract; tags: beta cell line nuclear extract (betaTC-3, Min6); label: 32P; dsDNA, one strand shown
Protocol: To define the factors associated with B4 and B5 mediated regulation, gel shift experiments were performed with probes spanning B4, B5, and B4+B5 (B4/5) and βTC-3 or MIN6 cell nuclear extracts (FIG. 12). Two common protein-DNA complexes were detected with the B4 and B4+B5 probes (labeled as A and B in FIG. 12B), whereas no binding was found with B5 (data not shown). The binding affinity of B4 and B4/5 for these complexes was determined with the wild type and B4+B5 double mutant site (B4+B5MT) competitors.

Chain of RIPE3b1 activator (MafA, endogenous) (Q8CF90 whole entry): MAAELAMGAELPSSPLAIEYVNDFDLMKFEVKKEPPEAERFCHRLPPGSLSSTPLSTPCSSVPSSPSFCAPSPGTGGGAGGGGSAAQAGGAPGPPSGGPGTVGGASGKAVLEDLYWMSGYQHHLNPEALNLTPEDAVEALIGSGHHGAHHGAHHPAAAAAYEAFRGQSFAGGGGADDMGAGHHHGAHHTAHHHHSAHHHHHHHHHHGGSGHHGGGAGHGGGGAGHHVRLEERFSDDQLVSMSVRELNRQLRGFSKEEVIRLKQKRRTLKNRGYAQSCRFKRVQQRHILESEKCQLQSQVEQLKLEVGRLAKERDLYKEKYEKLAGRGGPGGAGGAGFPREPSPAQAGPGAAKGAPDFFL

| Sequence | binding signal |
| --- | --- |
| AGCTTTCTTTTTGCAAAGCACAGCAT | ~20 fold |
